In PubChem BioAssay AID1259398 (Fisher Drug Discovery Resource Center, 2018):
Several values for one entry are separate records, joined by “and”; a condition that tells them apart may be missing. Identical values can stand only once. The campaign covered roughly 290,000 compounds. About 230 (0.079%) were called active. Rule as the data show it: active = inhibition above about 40%; inactive = the rest. The entries come from a sample that favours actives as a whole.

Molecular target: Cyclic GMP-AMP synthase (Homo sapiens) (UniProt Q8N884)
Sequence (Q8N884 whole entry, looked up): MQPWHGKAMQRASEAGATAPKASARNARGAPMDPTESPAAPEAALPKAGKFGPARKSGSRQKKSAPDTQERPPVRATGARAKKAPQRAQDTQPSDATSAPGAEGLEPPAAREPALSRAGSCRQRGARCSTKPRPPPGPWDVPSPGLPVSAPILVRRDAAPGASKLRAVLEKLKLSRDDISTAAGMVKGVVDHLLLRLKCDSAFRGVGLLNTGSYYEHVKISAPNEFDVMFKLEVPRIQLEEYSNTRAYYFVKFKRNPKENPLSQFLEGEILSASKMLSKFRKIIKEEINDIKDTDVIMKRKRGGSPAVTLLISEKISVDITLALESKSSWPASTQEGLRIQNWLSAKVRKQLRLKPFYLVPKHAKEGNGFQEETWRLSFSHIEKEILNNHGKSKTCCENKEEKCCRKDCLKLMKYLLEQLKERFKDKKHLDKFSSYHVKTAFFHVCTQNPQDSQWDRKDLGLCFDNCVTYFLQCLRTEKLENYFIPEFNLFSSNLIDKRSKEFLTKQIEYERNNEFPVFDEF
Experiment: Biochemical Kinase-Glo luminescence primary assay, human cyclic GMP-AMP synthase inhibition (AID 1259398);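 also: 0% = vehicle reaction and 100% = reaction without DNA for no activity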
Details: recombinant h-cGAS, ATP depletion, at 12.5 µM, active compounds read high

Row | SMILES | inhibition
1 | CC(C)(CCl)C(=O)N1CCN(c2ncnc3c2nnn3-c2cccc(F)c2)CC1 | -5.18% (inactive)
2 | CC(C)CC(CNc1ccc(S(=O)(=O)N2CCCCC2)cc1[N+](=O)[O-])N1CCOCC1 (stereo not drawn) | -5.16% (inactive)
3 | Fc1cc(F)cc(-c2cncc(COc3ccc(F)cc3F)c2)c1 | 1.15% (inactive)
4 | Nc1cc(-c2cccc(C(F)(F)F)c2)nn1-c1ccc(C(=O)NCc2ccc3c(c2)OCO3)cc1 | -5.72% (inactive)
5 | Cc1ccc(S(=O)(=O)N2CCCC2c2nc3ccccc3[nH]2)c(C)c1 (stereo not drawn) | -4.68% (inactive)
6 | Cc1cccc(C2SCC(=O)N2CC(=O)NCc2ccncc2)c1 (stereo not drawn) | -4.08% (inactive)
7 | COC[C@@H]1CCCN1C(=O)c1ccc(-n2nc(-c3cccc(Cl)c3)cc2N)cc1 | 2.07% (inactive)
8 | COCc1nnc2sc(Cc3ccc4c(c3)CCCC4)nn12 | 45.2% (active)
9 | CCC(C(=O)N(CC(=O)N1CC(=O)N(c2cccc(Cl)c2C)C1)Cc1ccco1)c1ccccc1 (stereo not drawn) | -7.01% (inactive)
10 | C=CCN(CC(=O)Nc1ccccc1C#N)S(=O)(=O)c1c(C)cc(C)cc1C | -5.26% (inactive)
11 | C=CCCC(O)CN(Cc1c(CC)nn(-c2ccccc2)c1Oc1cccc(OC)c1)CC1CC1 (stereo not drawn) | -5.62% (inactive)
12 | Cc1ccc(NC(=O)C2C(C=C(Cl)Cl)C2(C)C)cc1 (stereo not drawn) | -4.28% (inactive)
13 | CC(=O)c1cccc(N2C(=O)C3C4C=CC(C5CC45)C3C2=O)c1 (stereo not drawn) | -3.94% (inactive)
14 | CC(NCc1ccccc1Cn1cccn1)C(=O)NC1CCCC1 (stereo not drawn) | -4.67% (inactive)
15 | CC(Nc1nc2c(c(=O)[nH]c(=O)n2C)n1Cc1ccccc1)c1ccccc1 (stereo not drawn) | 2.23% (inactive)
16 | C[N+](C)(CCCCCC[N+](C)(C)CCCN1C(=O)c2cccc3cccc(c23)C1=O)CCCN1C(=O)c2cccc3cccc(c23)C1=O | 90.3% (active)
17 | CC(C)CSc1nc2c(c(=O)n(C)c(=O)n2C)n1CC=Cc1ccccc1 | -0.843% (inactive)
18 | O=C(CCCOc1cccc(Cl)c1Cl)N1CCN(C2CCOC2)CC1 (stereo not drawn) | -4.45% (inactive)
19 | CCc1cnc(COc2ccc(OC3CCCCNC3=O)cc2)o1 (stereo not drawn) | -10.1% (inactive)
20 | CC(C)CNC(=O)c1c(O)nc2sccn2c1=O | -9.43% (inactive)
21 | COCCNC(=O)Cn1nc2c(c1NC(=O)c1cc(OC)cc(OC)c1)CSC2 | -4.38% (inactive)
22 | CCCCC(=O)N(C)c1c(C)nc2ccc(C(=O)NCCCN3CCCC3=O)cn12 | -4.09% (inactive)

Row | SMILES | inhibition
23 | Cc1sc2ncn(CC(=O)O)c(=O)c2c1C | -2.86% (inactive)
24 | Cc1csc(=O)n1CCC(=O)Nc1ccc(S(=O)(=O)N(C)C(C)C)cc1 | 7.25% (inactive)
25 | COC(=O)c1c(C)[nH]c(C(=O)N2CCCC2c2ccc(OC)cc2)c1C (stereo not drawn) | -3.09% (inactive)
26 | Cc1ccc(CN(Cc2nc3cc(C)ccc3o2)C(=O)CC(C)C)cc1 | -3.11% (inactive)
27 | CCN1C(=O)N(Cc2cccc(OC)c2)C(=O)C12CCN(Cc1cn[nH]c1-c1ccc(F)cc1)CC2 | 11% (inactive)
28 | CC(=O)Nc1ccccc1OS(=O)(=O)c1ccc(Br)cc1 | 0.158% (inactive) and 5.4% (inactive)
29 | O=C(c1cn[nH]c1-c1ccc(F)cc1)N1CCN(S(=O)(=O)c2ccccc2)CC1 | -8.02% (inactive)
30 | Nc1ccc(NC(=S)NCc2ccco2)cc1[N+](=O)[O-] | -4.64% (inactive)
31 | NS(=O)(=O)c1ccc(CNc2ccc3ncc(-c4ccc(Oc5ccccc5)cc4)n3n2)cc1 | -8.75% (inactive)
32 | O=C1NC(C(=O)N2Cc3cnc(-c4ccccc4)nc3C2)CO1 (stereo not drawn) | -0.988% (inactive)
33 | CCCc1c(C(=O)NCc2cccnc2)cnn1-c1ccccc1C | -8.73% (inactive)
34 | C(=C\c1ccccc1)/CSc1nnc2c(n1)[nH]c1ccccc12 | -6.1% (inactive)
35 | Cc1ccc(CSc2nc(=O)n(CCO)c3c2CCC3)cc1 | -6.25% (inactive)
36 | COc1cccc(C2Nc3ccccc3N=C3CC(C)(C)CC(=O)C32)c1OC (stereo not drawn) | -3.94% (inactive)
37 | CCC(C(=O)N1CCN(C(C(=O)Nc2cccc(Cl)c2)C2CCCC2)CC1)c1ccccc1 (stereo not drawn) | -0.887% (inactive)
38 | Cc1nn(C)c2ncc(C(=O)NCCn3cnnc3C(C)C)cc12 | 1.28% (inactive)
39 | CC(=O)c1[nH]c(C)c(C(=O)N2CCCCC2CCc2ccccn2)c1C (stereo not drawn) | -5.8% (inactive)
40 | Cc1ccc(/C=C/C(=O)N(C)C(C)c2cccc(S(N)(=O)=O)c2)o1 (stereo not drawn) | -0.284% (inactive)
41 | O=C(c1cc(Cl)c2nc3ccccn3c(=O)c2c1)c1cc(F)ccc1O | -5.02% (inactive)
42 | C=CCNc1ccccc1C(=O)N1[C@@H]2CC[C@H]1CC(O)C2 (stereo partly drawn) | -2.12% (inactive)
43 | COc1cc(S(=O)(=O)Nc2c(F)cccc2F)cc(C(=O)O)c1OC | 9.01% (inactive)
